This note sets out measurements from PubChem BioAssay (NCI).

Where “and” joins values, the source holds several entries; their conditions need not be identical. Identical values can stand only once. The panel holds about 83,000 compounds, 20% with a hit somewhere; the sample as a whole holds those more often.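 Plates (96-well) were seeded with cells, treated with compound at one concentration, and incubated for 48 hours before percent growth was determined.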 Calls of active or inactive are those of the source. The calls were made as follows: active = growth percent below 10; inactive = the rest.

This assay has as its system MDA-MB-468 breast. Description: NCI-60 one-dose screen, 48 h (100 = growth as untreated, 0 = no growth, -100 = all killed). The settings on record: 10 µM unless noted.
With `COCCOc1ccc(-c2csc(NC(=O)CN3CCN(CCO)CC3)n2)cc1NS(=O)(=O)c1cccc2c(N(C)C)cccc12`, the growth was 60.7% (inactive).
The result for `O=C(Nc1ccc(-n2cc(-c3ccncc3)c(-c3ccc(Cl)c(O)c3)n2)cc1)c1cc(C(F)(F)F)cc(C(F)(F)F)c1` reads 71.9% (inactive); that for `COc1cccc(-c2nn(C(C)(C)C)cc2-c2ccnc(NCCCNS(=O)(=O)c3cccc4ccccc34)c2)c1`, 110% (inactive); that for `CCCC/C(=N\N=C(N)N)c1ccc(F)cc1`, -12.3% (active).
The result for `COc1cc(Cl)cc(-c2nn(C(=O)NS(=O)(=O)c3ccc(Cl)cc3)cc2-c2ccncc2)c1` reads 83.7% (inactive).
The result for `CSc1nc(-c2ccco2)c2c(N)[nH]nc2n1` reads 113% (inactive).
As to `COc1ccc(-c2cn[nH]c2-c2cc(OC)c(OC)c(OC)c2)cc1N`, the growth was -13.3% (active) and -29.2% (active).
The result for `COc1cc(-c2nn(-c3cccc(NC(=O)NCCNC(=O)c4ccccc4)c3)cc2-c2ccncc2)ccc1Cl` reads 12.1% (inactive).
Turning to `Clc1ccc(-c2nc(NCCc3ccccc3)nc3c(NCCc4ccccc4)cnn23)cc1`, the growth is 47.8% (inactive).
Turning to `CC1=CN2C(=NC3=C(CCCC/C3=C\c3ccccc3)C2c2ccccc2)S1` (stereo not given), the growth was 116% (inactive).
`Nc1ncnc2c1ccn2-c1cccc(NC(=O)c2cccc(C(F)(F)F)c2)c1`: the growth is 31.3% (inactive).
The result for `CCNC(=S)N(Cc1ccccc1)Cc1ccccc1` reads 95.4% (inactive); that for `CC1CCCC(=O)O1` (stereo not given), 97.4% (inactive) and 97.3% (inactive).
As to `Cn1cc(-c2csc(-c3cn(C)c4ncccc34)n2)c2cc(Br)cnc21`, the growth is -28.4% (active).
Regarding `CN1CCN(C(=O)OCc2nc3c(N4CCOCC4)nc(Cl)nc3n2C)CC1`, the growth was -69.4% (active).
Consider `COc1cc(/C=C2\CCC/C(=C\c3cc(CN4CCOCC4)c(O)c(OC)c3)C2=O)cc(CN2CCOCC2)c1O`, for which the growth was 31.5% (inactive).
The result for `CCCCCCCC/C=C/CCCCCCCC1=NC(C)(C)CN1CCO` reads -64.5% (active); that for `CCCNC(=O)c1cn2ncnc(Nc3cc(C(=O)NC4CC4)ccc3C)c2c1C`, 73% (inactive); that for `O=C(Nc1ccccc1N1CCCC1=O)c1oc2ccc(F)cc2c1-c1cnn(-c2ccccc2)c1`, 51.1% [50 µM] (inactive).
Regarding `O=[N+]([O-])c1ccc([I+]c2ccccc2)cc1`, the growth was -5.9% (active).
The same measure for `COc1ccc2sc3c(NCCCN)nc4ccccc4c3c(=O)c2c1`: 48.6% (inactive); for `O=C(Nc1ccccc1)Nc1cccc(Oc2nnc(Cl)c3ccccc23)c1`: 0.467% (active); for `C=C(C)[C@@H]1C[C@H](O)Cc2cc(Cl)cc(Cl)c2N1`: 97.5% (inactive).
The same measure for `COc1ccc(N/C=C/C2=[N+](C)c3ccccc3C2(C)C)c(OC)c1`: 80.5% (inactive); for `CC(C)(c1ccccc1)c1cc(O)c(C(C)(C)c2ccccc2)cc1O`: 26.4% (inactive); for `COC(c1ccc2c(c1)OCO2)C(C)Br` (stereo not given): 93.4% (inactive).
The result for `COc1ccc(/C=C(/C(=O)n2cnnn2)c2cc(OC)c(OC)c(OC)c2)cc1` reads 13.6% (inactive).
For `CCCCCS(=O)(=O)Nc1ccc(C(=O)O)cc1`, the growth was 104% (inactive).
Turning to `COc1cc([C@@H]2c3cc4c(cc3[C@H](O)[C@H]3COC[C@@H]23)OCO4)cc(OC)c1OC`, the growth is 58% (inactive).
The same measure for `O=C(N/N=C\c1ccccc1O)C1CC1`: 102% (inactive); for `Cc1cccc(NC(=O)c2sc3nc4c(cc3c2N)CCCC4)c1C`: 19.3% (inactive).
The same measure for `Oc1ccc(Br)cc1Sc1cc(Br)ccc1O`: 82.3% (inactive).
The result for `O=[N+]([O-])c1ccc(NC(=S)N/N=C/c2cc3ccccc3n3nnnc23)cc1` reads 61.7% (inactive); that for `COc1cc(NC(C)CCCNC(C)C)c2ncccc2c1OC` (stereo not given), 32.8% (inactive); that for `COc1ccc(NC(=O)c2sc3nc(-c4cnccn4)cc(-c4cccs4)c3c2N)cc1`, 89% (inactive).
For `N#Cc1ncc(-c2cc(F)ccc2F)c(NC2CCCCCC2)n1`, the growth is 90.3% (inactive).
Regarding `O=C(/C=C/c1ccc2ccccc2c1)Nc1ncc(Cc2ccccc2)s1`, the growth was 64% (inactive).
The result for `c1coc(-c2c3ccc(=[N+]4CCCCC4)cc-3oc3cc(N4CCCCC4)ccc23)c1` reads -88.6% (active); that for `N#Cc1c(Nc2ccccc2)nc2n(c1=O)-c1ccccc1Sc1ccccc1-2`, 72.8% (inactive).
The result for `CCc1nn2c(-c3cc(OC)c(OC)c(OC)c3)c(-c3cc(OC)c(OC)c(OC)c3)nc2s1` reads 49.3% (inactive).
